Our source for the Potency values is PubChem BioAssay (NCATS).

Each structure is given as a SMILES string. Inconclusive results are not listed. Calls of active or inactive are those of the source. The call rests on the fitted dose curve; in most records, active means well fitted curve in the direction sought with a large enough effect; inconclusive means small, poorly fitted or top-dose-only effect, or another doubt; inactive means no such curve, though single readings can be large; an effect the other way counts as inactive or inconclusive.

A short description of test [1]: qHTS of pediatric cancer cell lines to identify multiple opportunities for drug repurposing: Primary screen for RD cells (AID 1347104). Further: nearly all actives have a fitted effect of over 55% in size. Further: potency means the concentration at half of the fitted maximal effect. A digest of the protocol:
(§1)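 Cells seeded at 500-1,000 cells/well in growth media, rested 5 hours at 37 degrees C, 5% CO2, then dosed; MIPE compounds at 11-point (from 0.78 nM) and NPC at 8-point (from 0.59 nM) final concentrations. Viability by CellTiter-Glo luminescence after 48 hours.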

Test [2] in a line: qHTS of pediatric cancer cell lines to identify multiple opportunities for drug repurposing: Primary screen for MG 63 (6-TG R) cells (AID 1347105). Further: nearly all actives have a fitted effect of over 50% in size. Further: potency means the concentration at half of the fitted maximal effect. A digest of the protocol: as §1
A short description of test [3]: qHTS of pediatric cancer cell lines to identify multiple opportunities for drug repurposing: Primary screen for Rh30 cells (AID 1347107). Further: nearly all actives have a fitted effect of over 75% in size. Further: potency means the concentration at half of the fitted maximal effect. A digest of the protocol: (§2)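 Cells (500-1,000/well) rested 5 h, then received compounds for 48 h; metabolically active cells were measured by CellTiter-Glo luminescence. Final concentrations spanned up to 46 µM (MIPE, 11-point) or 0.59 nM-46 µM (NPC, 8-point) in primary screens, 11-point in follow-ups.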

Test [4] in a line: qHTS of pediatric cancer cell lines to identify multiple opportunities for drug repurposing: Primary screen for control Hh wild type fibroblast cells (AID 1347106).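 Further: series mostly up to about 46 µM; a drop in luminescence marks cytotoxicity and a rise apparent proliferation; nearly all actives have a fitted effect of over 55% in size.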 A digest of the protocol: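 Cells (500-1,000/well) in growth media were settled 5 h at 37 degrees C, then given compounds for 48 h. Viability was read as CellTiter-Glo luminescence. Primary runs used MIPE at 11 points (0.78 nM-46 µM) and NPC at 8 points (0.59 nM-46 µM); follow-ups used 11 points.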

Test [5] is described as follows: qHTS of pediatric cancer cell lines to identify multiple opportunities for drug repurposing: Primary screen for Rh41 cells (AID 1347108). Further: nearly all actives have a fitted effect of over 70% in size. Further: potency means the concentration at half of the fitted maximal effect. The essentials:
as §1

A short description of test [6]: qHTS of pediatric cancer cell lines to identify multiple opportunities for drug repurposing: Confirmatory screen for NB1643 cells (AID 1347109). Further: nearly all actives have a fitted effect of over 45% in size. Further: potency means the concentration at half of the fitted maximal effect. A digest of the protocol: as §2
The nature of test [7]: qHTS of pediatric cancer cell lines to identify multiple opportunities for drug repurposing: Confirmatory screen for A673 cells (AID 1347110).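 Further: cells exposed to compound for 48 h before the viability read; nearly all actives have a fitted effect of over 65% in size.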 Further: potency means the concentration at half of the fitted maximal effect. The essentials: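 Viability was read as ATP luminescence (CellTiter-Glo) after 48 h of compound exposure at 37 C in A673 cells seeded at 500-1,000/well. Titrations reached 46 uM final, with 11 points in the confirmatory screen. Concentration-response curves were fitted directly.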

Test [8] is described as follows: qHTS of pediatric cancer cell lines to identify multiple opportunities for drug repurposing: Confirmatory screen for BT-12 cells (AID 1347112). Further: nearly all actives have a fitted effect of over 55% in size. Further: potency means the concentration at half of the fitted maximal effect. The essentials:
as §2

The nature of test [9]: qHTS of pediatric cancer cell lines to identify multiple opportunities for drug repurposing: Confirmatory screen for LAN-5 cells (AID 1347113). Further: nearly all actives have a fitted effect of over 65% in size. Further: potency means the concentration at half of the fitted maximal effect. A digest of the protocol: as §2
Test [10] in a line: qHTS of pediatric cancer cell lines to identify multiple opportunities for drug repurposing: Confirmatory screen for DAOY cells (AID 1347114). Further: nearly all actives have a fitted effect of over 65% in size. Further: potency means the concentration at half of the fitted maximal effect. The essentials:
(§3)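 Viability measured as metabolically active cells via CellTiter-Glo luminescence following 48 hours of compound exposure, 11-point dilutions in confirmatory testing. 500-1,000 cells/well plated 5 hours before dosing; controls were DMSO and 2.3 µM bortezomib.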

Test [11] can be described thus: qHTS of pediatric cancer cell lines to identify multiple opportunities for drug repurposing: Confirmatory screen for NB-EBc1 cells (AID 1347115).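 Further: cells exposed to compound for 48 h before the viability read; nearly all actives have a fitted effect of over 45% in size.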 Further: potency means the concentration at half of the fitted maximal effect. A digest of the protocol: as §2
Test [12] can be described thus: qHTS of pediatric cancer cell lines to identify multiple opportunities for drug repurposing: Confirmatory screen for BT-37 cells (AID 1347117). Further: nearly all actives have a fitted effect of over 55% in size. Further: potency means the concentration at half of the fitted maximal effect. A digest of the protocol:
as §2

Test [13] is described as follows: qHTS of pediatric cancer cell lines to identify multiple opportunities for drug repurposing: Confirmatory screen for MG 63 (6-TG R) cells (AID 1347119). Further: nearly all actives have a fitted effect of over 55% in size. Further: potency means the concentration at half of the fitted maximal effect. The essentials:
as §2

The nature of test [14]: qHTS of pediatric cancer cell lines to identify multiple opportunities for drug repurposing: Confirmatory screen for control Hh wild type fibroblast cells (AID 1347121). Further: nearly all actives have a fitted effect of over 70% in size. Further: potency means the concentration at half of the fitted maximal effect. A digest of the protocol:
as §2

Test [15] can be described thus: qHTS of pediatric cancer cell lines to identify multiple opportunities for drug repurposing: Confirmatory screen for U-2 OS cells (AID 1347122). Further: nearly all actives have a fitted effect of over 65% in size. Further: potency means the concentration at half of the fitted maximal effect. A digest of the protocol:
as §2

Test [16] in a line: qHTS of pediatric cancer cell lines to identify multiple opportunities for drug repurposing: Confirmatory screen for Rh18 cells (AID 1347125). Further: nearly all actives have a fitted effect of over 55% in size. Further: potency means the concentration at half of the fitted maximal effect. The essentials:
as §2

Test [17] is described as follows: qHTS of pediatric cancer cell lines to identify multiple opportunities for drug repurposing: Confirmatory screen for SJ-GBM2 cells (AID 1347116). Further: potency means the concentration at half of the fitted maximal effect; nearly all actives have a fitted effect of over 60% in size. A digest of the protocol:
as §3

Test [18] is described as follows: qHTS of pediatric cancer cell lines to identify multiple opportunities for drug repurposing: Confirmatory screen for TC32 cells (AID 1347118). A digest of the protocol:
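qHTS, TC32, 48 h drug treatment, CellTiter-Glo luminescence as a proxy for metabolically active cells; primary top concentration 46 µM (MIPE 11-pt, NPC 8-pt); confirmatory 11-pt.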

A short description of test [19]: qHTS of pediatric cancer cell lines to identify multiple opportunities for drug repurposing: Confirmatory screen for RD cells (AID 1347124). A digest of the protocol:
as §2

In the case of `CN1CCc2cc(Cl)c(O)cc2[C@H]2c3ccccc3CC[C@@H]21`, the Potency result in test [1], in test [2] and in [3] was “inactive” each time.
In the case of `CC(C)(C)OC(=O)c1ncn2c1[C@@H]1CCCN1C(=O)c1c(Br)cccc1-2`, the Potency result in test [1], in test [2], in test [4], in test [3] and in test [5] was “inactive” throughout.
For the compound `O=C(NC(=O)c1c(F)cccc1F)Nc1cc(Cl)c(OC(F)(F)C(F)C(F)(F)F)cc1Cl` (stereo not drawn), the Potency entry in [1], in test [2], in [4], in test [3] and in [5] was “inactive” throughout.
Regarding `NC(=O)CN1CCCC1=O`, the Potency entry in test [1], in test [2], in [4], in test [3] and in test [5] was “inactive” in each case.
Consider `CNC(C)Cc1ccccc1OC` (stereo not drawn), for which the Potency entry in test [1], in test [2], in test [4], in test [3] and in [5] was “inactive” in each case.
`OC(c1ccccc1)(c1ccccc1)C1CCNCC1`: the Potency entry in test [1], in test [2], in [4], in test [3] and in test [5] was “inactive” in each case.
`C=CCOC(Cn1ccnc1)c1ccc(Cl)cc1Cl` (stereo not drawn): the Potency result in [1], in [2], in test [4], in test [3] and in [5] was “inactive” throughout.
`O=C(CCCN1CCC(n2c(=O)[nH]c3ccccc32)CC1)c1ccc(F)cc1`: the Potency entry in test [1], in [2], in [3] and in [5] was “inactive” in each case.
On to `CCOC(C(=O)OCCN(C)C)(c1ccccc1)c1ccccc1`, for which the Potency result in [1], in test [2], in [4], in test [3] and in test [5] was “inactive” throughout.
For `CN1C(=O)CN=C(c2ccccc2)c2cc(Cl)ccc21`, the Potency entry in [1], in test [2], in test [4], in test [3] and in test [5] was “inactive” throughout.
With `CN(C)C(=O)Oc1cc(OC(=O)N(C)C)cc(C(O)CNC(C)(C)C)c1` (stereo not drawn), the Potency entry in [1], in test [2], in test [3] and in [5] was “inactive” in each case.
In the case of `COc1cc(C[C@@H](C)N)c(OC)cc1C`, the Potency result in test [1], in test [2], in [4], in test [3] and in [5] was “inactive” throughout.
As for `CCOP(=S)(OCC)O/N=C(\C#N)c1ccccc1`, the Potency entry in [1], in [2], in test [3] and in test [5] was “inactive” throughout.
Take `C[C@]12CC[C@H]3[C@@H](CCC4=CC(=O)CC[C@@H]43)[C@@H]1CC[C@@H]2O`: the Potency entry in test [1], in test [2], in test [4], in test [3] and in test [5] was “inactive” each time.
`C=CC[C@]1(O)CC[C@H]2[C@@H]3CCC4=CC(=O)CCC4=C3C=C[C@@]21C`: the Potency result in test [1], in [2], in [4], in [3] and in test [5] was “inactive” throughout.
On to `CCC1(c2ccccc2)CCC(=O)NC1=O` (stereo not drawn), for which the Potency result in test [1], in test [2], in [3] and in test [5] was “inactive” throughout.
Regarding `C[C@]12CC[C@H]3[C@@H](CCC4=CC(=O)CC[C@@]43C)[C@@H]1CC[C@@H]2C(=O)O`, the Potency result in test [1], in test [2], in test [3] and in test [5] was “inactive” throughout.
For the compound `Nc1ccccc1C(=O)OCC(O)CO` (stereo not drawn), the Potency result in test [1], in [2], in [4], in [3] and in test [5] was “inactive” throughout.
As for `CN(C)CCc1c[nH]c2ccccc12`, the Potency result in test [1], in test [2], in test [4], in test [3] and in test [5] was “inactive” in each case.
`Oc1c(Br)cc(Br)cc1Br`: the Potency result in [1], in test [2], in test [4], in [3] and in test [5] was “inactive” each time.
As for `CC(Cc1ccccc1)NCc1ccccc1Cl` (stereo not drawn), the Potency entry in test [1], in [2], in test [4], in test [3] and in test [5] was “inactive” each time.
As for `C#C[C@]1(O)CC[C@H]2[C@@H]3CCC4=CC(=O)CCC4=C3C=C[C@@]21CC`, in test [2], the Potency result was “inactive”.
In the case of `Oc1ccc([C@H]2CNCc3c2ccc(O)c3O)cc1O`, the Potency result in test [1], in test [4] and in test [3] was “inactive” throughout.
`COc1ccc2[nH]cc(CCN(C(C)C)C(C)C)c2c1`: the Potency result in [1], in test [2], in [4], in [3] and in test [5] was “inactive” each time.
On to `CCc1ccc(C2CCNCC2)cc1`, for which the Potency entry in test [1], in test [2], in test [3], in test [5], in test [6] and in [7] was “inactive” in each case. The Potency result in [8], in [9], in [10], in test [11], in [12] and in test [13] was “inactive” throughout. Besides, the Potency result in [14], in test [15] and in [16] was “inactive” throughout.
In the case of `CN1C[C@@H](NS(=O)(=O)N(C)C)C[C@@H]2c3cccc4c3c(cn4C)C[C@H]21`, the Potency result in test [1], in test [2], in [4], in test [3] and in test [5] was “inactive” in each case.
As for `Cc1nnc2n1-c1sc(CCC(=O)N3CCOCC3)cc1C(c1ccccc1Cl)=NC2`, the Potency result in test [1], in [2] and in test [3] was “inactive” each time.
Regarding `Cc1ccc([N+](=O)[O-])[c]2c1[O][Hg]2`, the Potency in test [1] was 0.188 µM (active); in [2] it was 1.33 µM (active); in test [3], 2.11 µM (active); in test [5] it was 0.668 µM (active); in test [6] it was 0.737 µM (active); in test [7], 0.737 µM (active). In addition, the Potency in [8] is 4.14 µM (active); in test [9], 2.93 µM (active); in test [10], 5.22 µM (active); in test [11], 2.93 µM (active); in [17], 4.14 µM (active); in test [12], 1.47 µM (active). Also, the Potency in test [18] was 0.261 µM (active); in test [13], 5.22 µM (active); in test [14], 16.5 µM (active); in test [15], 9.27 µM (active); in test [19], 0.827 µM (active); in test [16], 5.22 µM (active).
For `CN1C2CCC(C)(C)C1CC(OC(=O)C(O)(c1cccs1)c1cccs1)C2` (stereo not drawn), the Potency result in test [1], in test [2], in test [4], in test [3] and in test [5] was “inactive” in each case.
